Assay results as given in PubChem BioAssay AID1259312 (Keith Lab, Institute of Cancer Science, University of …, 2017).
Screen size: about 4,500 compounds; about 200 (4.4%) were called active. Many of the other results were omitted from the sample, so actives are more common in it than they were. Unmarked numbers belong to inactive results.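 How the source made its calls: active means cell survival measured by absorbance rises more than 2.5-fold over infected cells without compound; inactive means the rest.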

Test: survival after telomere uncapping, modulators, primary screen, cell-based (AID 1259312);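 further: virus expresses mutant telomerase RNA that uncaps telomeres and kills cells; compound added 2 days after infection so exposure lasts 3 days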
Settings: HCT116 + Ad-hTR-mut, MTT, 5 d; at 10 µM, stronger effect = higher value

Compound | fold change
CN1C(=O)c2ccc([N+](=O)[O-])cc2C1=O | 1.34
c1ccc2c(Cc3ccncc3)c3ccccc3nc2c1 | -1.25
CCOC(=O)C1=C(C)NC2=C(C(=O)CC(C)(C)C2)C1c1ccc(C)s1 (stereo not given) | -1.32
O=C(CCCOc1ccc(Cl)cc1Cl)Nn1cnnc1 | 2.83 (active)
O=c1[nH]n2cc(-c3[nH]ncc3[N+](=O)[O-])cnc2c1[N+](=O)[O-] | 4.1 (active)
CC(=O)Nc1ccc(S(=O)(=O)N2CCCC2C(=O)NC2CC2)cc1 (stereo not given) | -1.03
Cc1[nH]nc2c1C(c1ccncc1)C(C#N)=C(N)O2 (stereo not given) | 2.49
CN(Cc1cccs1)C(=S)SCCO | 1.27
CN1CCC2(CC1)C(C#N)=C(N)Oc1n[nH]c(-c3ccccc3)c12 | 3.65 (active)
O=C(COc1ccc(Cl)cc1Cl)NCC1CCCO1 (stereo not given) | -1.41
CCOC(=O)c1ccc(C2C(C#N)=C(N)Oc3cc(C)oc(=O)c32)o1 (stereo not given) | -1.07
COc1ccc(C2C3=C(Nc4ncnn42)c2ccccc2CC3)cc1OC (stereo not given) | inactive
N#CCC(c1ccccc1)C(C#N)c1ccc(Br)cc1 (stereo not given) | -1.3
Nc1cc2[nH]c(=O)[nH]c2cc1N | -1.33
Cc1ccc(C)n1-c1sc2c(c1C(=O)O)CCCC2 | -1.1
O=[N+]([O-])c1ccc(NCCc2cccs2)nc1 | 2.58 (active)
O=S(=O)(c1ccc(NC(=S)Nc2ccccc2)cc1)N1CCCCC1 | -2.08
c1ccc(CC2=NCCN2)cc1 | -1.2
CC(=O)OC1CCC2(C)C(=CCC3C2CC[C@]2(C)C(C(C)=O)CCC32)C1 (stereo not given in full) | 1.32
O=[N+]([O-])c1ccccc1Nc1ccccc1 | 1.12
COc1ccc(OC)c(NS(=O)(=O)c2ccc(Cl)cc2)c1 | 1.33
c1ccc(-c2nc(SCc3ccon3)[nH]c2-c2ccccc2)cc1 | -1.7
O=C(O)CCCCCn1c(O)c(C2=c3cc(Br)ccc3=NC2=O)sc1=S | inactive
O=C1NC(=O)/C(=C/c2ccc(-c3ccc(Br)c(Cl)c3)o2)N1 | -1.16

Compound | fold change
S=c1[nH]nc(COc2ccccc2)n1-c1ccccc1 | 1.72
NC(=O)NC(CCCN=C(N)N)C(=O)O (stereo not given) | -1.65
O=[N+]([O-])c1ccc(S(=O)(=O)N2CCOCC2)cc1 | 2.47
CC1Oc2ccc(S(=O)(=O)NCC3CCCO3)cc2NC1=O (stereo not given) | -1.21
O=c1/c(=C\c2ccco2)sc2nnc(-c3ccccc3)n12 | -1.37
CN1C(=O)C(=O)c2cc(Br)ccc21 | -1.19
Cc1ccc(C)n1-c1ccc(NC2CCCC2)c([N+](=O)[O-])c1 | -1.34
COCCCNS(=O)(=O)c1cc(Cl)ccc1Cl | -1.38
O=C(CC1NC(=O)N(C2CCCCC2)C1=O)NCC12CC3CC(CC(C3)C1)C2 (stereo not given) | -1.28
Cc1nc(N=C(N)N)nc2ccccc12 | 3.38 (active)
c1ccc2nc3c(nc2c1)[nH]c1ccccc13 | -1.56
O=C(NCCN1CCOCC1)C(=O)NCCN1CCOCC1 | 1.02
Cc1cc(C(F)(F)F)nn1CC(N)=O | 3.13 (active)
CN(C)c1ccc(/C=N/c2nccs2)cc1 | -1.55
CN1C2CC(OC(=O)C(CO)c3ccccc3)CC1C1OC12 (stereo not given) | 2.65 (active)
Cn1cc([N+](=O)[O-])c(C(=O)n2cccn2)n1 | -1.36
CCNCCNc1ccc([N+](=O)[O-])cc1Cl | 1.86
CCN(CC)CCNc1ccc(Cl)cc1[N+](=O)[O-] | 3.03 (active)
O=[N+]([O-])c1ccc(Nc2ccc3c(c2)OCCO3)nc1 | -1.85
O=C(O)C1CC(=O)N(CC2CCCO2)C1 (stereo not given) | -1.58
Cn1c2c(c(=O)[nH]c1=O)C(c1ccccc1)C1=C(N2)c2ccccc2C1=O (stereo not given) | -6.31
Cn1cccc1/C=C1/C(=O)ON=C1c1ccccc1 | -2.3
O=[N+]([O-])c1cccnc1NCCc1cccs1 | -2.56
CC(=O)N/C(=N/c1nc(C)cc(C)n1)Nc1ccc(F)cc1F | inactive

Compound | fold change
COc1ccc(CC2=CN(C)CC3=C2OC(N)=C(C#N)C3c2ccc(OC)cc2)cc1 (stereo not given) | 1.19
CC1CC2=C(C(=O)O1)C(c1cccs1)C(C#N)=C(N)O2 (stereo not given) | 2.62 (active)
COCc1[nH]nc2c1C1(CCN(C)CC1)C(C#N)=C(N)O2 | -1.21
Oc1ccc(Br)cc1/C=N/c1nccs1 | inactive
c1ccc(-c2nc3ccccc3nc2-c2ccccc2)cc1 | -1.02
O=c1[nH]c2ccc(F)cc2c(=O)c2ccccc12 | 1.22
O=C1CCC(=O)N1CCCCCCN1C(=O)CCC1=O | -1.37
N#CC1=C(N)C(C#N)=c2s/c(=C/c3ccc(Cl)cc3Cl)c(=O)n2C1c1ccc(Cl)cc1Cl (stereo not given) | -1.24
Oc1ccc2ccccc2c1/C=N/c1ccccn1 | active
NNc1cc(Cl)ccc1[N+](=O)[O-] | 3.68 (active)
COc1ccccc1OCCSc1nc2ccccc2o1 | -1.24
CCc1sc(/C=C(/C#N)C(=O)OC)cc1[N+](=O)[O-] | -2.59
O=[N+]([O-])c1ccc(N2CCCC2)cc1Sc1cccc2cccnc12 | 1.11
S=c1[nH]nc(COc2cccc3ccccc23)n1-c1ccccc1 | 3 (active)
COc1ccc(S(=O)(=O)N2CC(C)CC(C)C2)cc1 (stereo not given) | 3.34 (active)
O=C(NCCOC(=O)Nc1ccc(Cl)c(Cl)c1)Nc1ccc(Cl)c(Cl)c1 | -1.04
NC(=O)c1c(NC(=O)CN2CCCCC2)sc2c1CCCC2 | -1.75
CCOC(=O)c1c(NC(=O)CCl)sc2c1CCN(C(=O)OCC)C2 | -1.2
CN1C(=O)/C(=C2\SC(=S)N(CCS(=O)(=O)O)C2=O)c2ccccc21 | 4.3 (active)
CC1=NN(c2ccccc2)C(=O)/C1=C\c1cn(-c2ccccc2)nc1C12CC3CC(CC(C3)C1)C2 | -2.06
C1CCN(c2nc3nonc3nc2N2CCCC2)C1 | -1.59
COC(=O)Cn1cnc([N+](=O)[O-])n1 | -1.14
